Screens deposited in PubChem BioAssay by National Center for Advancing Translational Sciences (NCATS).
An excerpt weighted towards active compounds, which were near 12% of everything screened.
JMJD2A Tudor: blocks the human JMJD2A Tudor domain; Potency, µM (highest dose often 114 µM), for the others: at the top dose activity change, negative = inhibition, most hits filed as inhibitors; AlphaScreen JMJD2A-Tudor / H3K4me3 peptide binding; AID 504339; 390,000 compounds, 4.4% hits; O75164; note: % is set by controls: 0 for no effect and ±100 for the full control effect; nearly all actives have a fitted effect of over 50% in size
HP1b binding inh: blocks HP1-beta chromodomain binding to methylated histone tails; P83916; AlphaScreen HP1-beta / biotin-H3K9me3 peptide binding; Potency, µM (top dose mostly 114 µM), inactives show top-dose activity change, negative = inhibition, usual class: inhibitors; 390,000 compounds, 0.56% hits; AID 540317; note: nearly all actives have a fitted effect of over 70% in size
Target sequence (P83916 whole entry, looked up): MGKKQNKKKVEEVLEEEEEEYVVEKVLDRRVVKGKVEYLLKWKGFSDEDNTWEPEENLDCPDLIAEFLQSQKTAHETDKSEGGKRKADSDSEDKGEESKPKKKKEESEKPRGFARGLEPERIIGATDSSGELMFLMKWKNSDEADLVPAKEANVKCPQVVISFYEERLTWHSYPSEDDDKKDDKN
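Compound inhibition of the preformed complex between 50 nM HP1-beta and 50 nM biotinylated H3K9me3 peptide was read by AlphaScreen. Buffer was PBS pH 7.4 with 0.01% Tween-20. Incubations ran 30 min at room temperature, with 10 ug/mL donor/acceptor beads.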
TDP1 block: blocks human tyrosyl-DNA phosphodiesterase 1; 350,000 compounds, 0.28% hits; recombinant TDP1, AlphaScreen DNA substrate cleavage; AID 485290; Potency, µM (highest dose often 130 µM), for the others: top-dose activity change, negative = inhibition, hits mostly inhibitors; note: % is set by controls: 0 for no effect and ±100 for the full control effect; nearly all actives have a fitted effect of over 40% in size
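Compounds were preincubated with Tdp1 (1 nM final) for 15 min at room temperature before substrate (15 nM final) started a 5 min reaction; beads (10 ug/ml final) were then added for 10 min before AlphaScreen detection.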
G9a block: blocks human histone lysine methyltransferase G9a; G9a H3K9 monomethylation, AlphaScreen, 2 h; Potency, µM (doses to about 102 µM), for inactives: top-dose activity, negative = inhibition, most hits filed as inhibitors; 350,000 compounds, 8.8% hits; AID 504332; note: % is set by controls: 0 for no effect and ±100 for the full control effect; nearly all actives have a fitted effect of over 75% in size
Target sequence (Q96KQ7 913-1193 limits assumed): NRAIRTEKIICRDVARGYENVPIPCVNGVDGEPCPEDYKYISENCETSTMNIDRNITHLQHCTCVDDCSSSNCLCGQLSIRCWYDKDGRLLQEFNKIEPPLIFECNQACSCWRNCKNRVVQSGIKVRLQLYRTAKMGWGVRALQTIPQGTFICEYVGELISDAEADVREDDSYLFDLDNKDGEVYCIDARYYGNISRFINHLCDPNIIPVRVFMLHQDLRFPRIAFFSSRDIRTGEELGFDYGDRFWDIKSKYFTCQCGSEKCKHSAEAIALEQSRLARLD
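Methyltransferase reactions run at room temperature for 2 h (20 nM enzyme, 500 nM biotin-H3K9 peptide, 20 uM SAM) after a 15 min compound preincubation; product detected by AlphaScreen beads and anti-H3K9me1 antibody.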
Sfp PPTase inh: inhibitors of Bacillus subtilis Sfp phosphopantetheinyl transferase; Q9F4F7; Biochemical Sfp PPTase activity, qHTS; Potency, µM, for inactives: largest response in the series, negative = inhibition, actives largely listed as inhibitors; 310,000 compounds, 3.5% hits;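 note: the enzyme is Sfp with the accession as filed and its product quenches rhodamine fluorescence; 0% = enzyme reaction without inhibitor and -100% = no enzyme wells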
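Step 1, compound plus 15 nM Sfp-PPTase, 15 min, room temperature. Step 2, add rhodamine-CoA (5 uM) and BHQ-2-YbbR (12.5 uM). Step 3, read 525/598 nm fluorescence at 0 and 30 min.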
BAZ2B inh: inhibitors of human BAZ2B bromodomain; Q9UIF8; AID 504333; Potency, µM (titrated, usually from 114 µM), inactives show top-dose activity change, negative = inhibition, usual class: inhibitors; AlphaScreen BAZ2B-H3K14Ac peptide displacement; 360,000 compounds, 4.4% hits; note: % is set by controls: 0 for no effect and ±100 for the full control effect; nearly all actives have a fitted effect of over 60% in size
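In this displacement format the biotinylated H3(5-23) peptide acetylated at Lys14 serves as ligand at 50 nM, with BAZ2B at 50 nM in PBS pH 7.4 containing 0.01% Tween-20. Donor and acceptor beads are 10 ug/mL final.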
The depositor's hits bear a star; [ ] = dose if it differs, or a comment. Calls come from the whole dose curve; as a rule, active = well fitted curve in the direction sought with a large enough effect; inconclusive = small, poorly fitted or top-dose-only effect, or another doubt; inactive = no such curve, though single readings can be large; an effect the other way counts as inactive or inconclusive. Potency is the fitted concentration of half-maximal effect.

Screening Cc1cc(C)n(-c2cc(O)c(-n3nc(C)cc3C)cc2O)n1 returned JMJD2A Tudor 22.4µM*, HP1b binding inh inconclusive, TDP1 block 2.5%, G9a block 28.2µM*, Sfp PPTase inh -6.3% and BAZ2B inh -16.4%.
Screening Cc1cc(NC(=O)/C=C/c2ccco2)ccc1NC(=O)c1ccccc1 returned JMJD2A Tudor -10.5%, HP1b binding inh 27.6%, TDP1 block -7.7%, G9a block inconclusive, Sfp PPTase inh 12.6µM* and BAZ2B inh -27.7%.
CS(=O)(=O)N1CCC2(CCN(C(c3ccccc3)c3ccccc3)CC2)CC1 was read as G9a block -5.7%[12.7 µM] and Sfp PPTase inh 14.5%.
For O=C(NCc1ccco1)c1ccccc1NS(=O)(=O)c1ccc(Cl)s1 the results were JMJD2A Tudor inconclusive, HP1b binding inh 9.6%, TDP1 block 5.1%, G9a block 20µM*, Sfp PPTase inh 12.3% and BAZ2B inh inconclusive.
CCn1c(C)nc2cc(N)ccc21 was read as JMJD2A Tudor -22.8%, HP1b binding inh 24.8%, TDP1 block 10.3%, Sfp PPTase inh -8.8% and BAZ2B inh inconclusive.
C/C(=C\c1ccccc1)C1Nc2cccc3cccc(c23)N1 was read as TDP1 block 9.5%, G9a block 2.6%[2.33 µM] and BAZ2B inh inconclusive.
O=C1C=C(Nc2ccccc2)C(=O)c2ccccc21 was read as JMJD2A Tudor inconclusive, HP1b binding inh inconclusive, TDP1 block 8.4%, G9a block 14.1µM*, Sfp PPTase inh -15.9% and BAZ2B inh 7.94µM*.
O=C(/C=C/c1ccc(Br)o1)NC(c1ccccc1)c1ccccc1 was read as JMJD2A Tudor inconclusive, HP1b binding inh inconclusive, TDP1 block 2.6%, G9a block 17.8µM*, Sfp PPTase inh 20µM* and BAZ2B inh -37.0%.
Screening Cc1cccn2c(=O)c(/C=C3\SC(=S)NC3=O)c(NCCCN3CCOCC3)nc12 returned JMJD2A Tudor -16.1%, HP1b binding inh 19.8%, TDP1 block 5.1%, G9a block 12.6µM*, Sfp PPTase inh 3.98µM* and BAZ2B inh -37.3%.
CN1CCC(=O)N(CCOc2ccccc2)CC1 was read as JMJD2A Tudor inconclusive, HP1b binding inh 28.9%, G9a block 28.2µM*, Sfp PPTase inh -19.9% and BAZ2B inh inconclusive.
For CN(C(=O)c1ccc2c(c1)OCO2)C1CCCCC1 the results were JMJD2A Tudor -9.0%, HP1b binding inh 33.1%, TDP1 block 0.4%, G9a block 0.6%[12.7 µM], Sfp PPTase inh 7.7% and BAZ2B inh 1.1%.
For CCOC(=O)C1CCN(CC(C)(C)NS(=O)(=O)c2ccccc2)CC1 the results were JMJD2A Tudor 1.78µM*, HP1b binding inh 79.4µM*, TDP1 block 12.5%, G9a block inconclusive, Sfp PPTase inh 2.3% and BAZ2B inh -27.2%.
Screening CCOC(=O)c1c(NC(=O)CSc2ncccn2)sc2c1CCN(Cc1ccccc1)C2 returned JMJD2A Tudor 22.4µM*, HP1b binding inh -13.9%, TDP1 block 4.7%, G9a block inconclusive, Sfp PPTase inh -21.2% and BAZ2B inh inconclusive.
`CC(C)Oc1ccc(C(=O)CCN2CCOCC2)cc1` gave JMJD2A Tudor 2.7% and HP1b binding inh 55.8%.
For COc1ccc(-c2nnc(SCC#N)o2)cc1 the results were JMJD2A Tudor -9.0%, HP1b binding inh 21.4%, TDP1 block 3.1%, G9a block -42.9%, Sfp PPTase inh 13.1% and BAZ2B inh -1.8%.
`Cc1cc2c(s1)c(C=O)c(C(=O)NCc1ccccc1F)n2C` gave G9a block -24.5%[12.7 µM] and BAZ2B inh 6.3%.
